# Screening results deposited in PubChem by Broad Institute.
# Only a selection was taken, and hits are over-represented in it overall.
# C diff HTS – blocks growth of Clostridium difficile; AID 1259249; Clostridium difficile clinical isolate growth, OD600, 24 h; hits give low values; growth activity, negative = inhibition, % at 16 µg/mL (by protocol); hit rate 0.25% among 86,000;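 active means mean growth activity at or below -80% and every replicate also at or below -80%; inconclusive means mean at or below -80% but some replicate above -80%; inactive means mean growth activity above -80%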;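 further: 0% = DMSO wells and -100% = levofloxacin 16 µg/mL wells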
# T cruzi growth-1 – inhibitors of T. cruzi proliferation; hit rate 5.9% among 77,000; inhibition, % at 8.34 µM; T. cruzi beta-gal in NIH3T3, GalScreen luminescence, 90 h;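 active means mean inhibition above about 93%, with at least 55% of replicates each passing it, limit read from the data, passing the limit was not always enough; inconclusive means only one of those two conditions holds; inactive means neither condition holds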
# T cruzi growth-2 – Trypanosoma cruzi proliferation inhibition | hit rate 72% among 5,600 | T. cruzi beta-gal in NIH3T3, GalScreen luminescence, 90 h | AID 651739 | inhibition, % at 8.35 µM | shares compounds with T cruzi growth-1;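 active means mean replicate inhibition above about 95% and at least 55% of replicates individually reaching it, limit read from the data; inconclusive means only one of the two criteria is met; inactive means neither criterion is met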
# T cruzi growth-3 – blocks T. cruzi growth in NIH3T3 host cells; AID 651740; hit rate 21% among 5,600; T. cruzi beta-gal in NIH3T3, GalScreen luminescence, 90 h; inhibition, % at 2.09 µM; shares compounds with T cruzi growth-1;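 active means mean inhibition above about 95%, with at least 55% of replicates also reaching it, limit read from the data; inconclusive means meets just one of the two conditions; inactive means meets neither condition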;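 further: plate controls were neutral control median for no effect and positive control median for full effect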
# 3T3 cytotox – NIH/3T3 (mouse) viability loss; cytotoxicity (signal decrease), % at 8.35 µM; shares compounds with T cruzi growth-1; hit rate 14% among 5,600; NIH/3T3 viability, CellTiter-Glo ATP luminescence, 90 h; AID 651742;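 active means mean signal decrease across replicates above about 35% based on untreated-well scatter, with enough replicates individually passing, limit read from the data; inconclusive means no rule stated though some were filed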;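 further: 0% = median of neutral control wells and 100% = median of positive control wells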
# 3T3 cytotox 2 – NIH/3T3 (mouse) viability loss | NIH/3T3 viability, CellTiter-Glo ATP luminescence, 90 h | hit rate 56% among 5,600 | AID 651744 | shares compounds with T cruzi growth-1 | inhibition, % at 24.9 µM;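 active means mean loss of cell viability signal at or above a set limit, and enough replicates individually reaching it; inconclusive means meets only the mean limit or only the replicate share; inactive means meets neither condition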;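 further: 0% = median of neutral control wells and 100% = median of positive control wells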
# The depositor's hits bear a star; u = inconclusive; x = not tested or not shown; ! = not confirmed by another sample.
SMILES,C diff HTS,T cruzi growth-1,T cruzi growth-2,T cruzi growth-3,3T3 cytotox,3T3 cytotox 2
O=S(=O)(c1ccc(F)cc1)N1CCCCN2[C@H](CO)[C@H](c3ccc(C#CC4CC4)cc3)[C@@H]2C1,12,100,x,x,x,x
CCC(=O)N(C)C[C@@H]1Oc2cc(C#CCC3CCCC3)ccc2S(=O)(=O)N([C@@H](C)CO)C[C@@H]1C,-18,97*,u,88,19,104*
COC(=O)[C@H]1[C@H](CO)[C@H]2Cn3c(ccc(-c4cccc(C(=O)N(C)C)c4)c3=O)[C@H]2N1CC1CC1,2,44,x,x,x,x
CN1CCN(C(=O)[C@@H]2[C@@H](CO)[C@@H]3Cn4c(cccc4=O)[C@H]2N3Cc2ccncc2)CC1,-4,169*,2,16,-16,-5
CN(C)c1ccc2c(c1)[C@H]1C[C@H](CC(=O)NCc3cc(F)ccc3F)O[C@@H](CO)[C@H]1O2,x,4,x,x,x,x
CC(C)(C)[S@@](=O)N1Cc2cc(C(=O)NC3CCCC3)nc(-c3cccc(Br)c3)c2[C@H]1CCO,3,x,x,x,x,x
CCN1[C@@H]2c3ccc(-c4ccc(F)cc4)c(=O)n3C[C@@H]2[C@@H](CO)[C@@H]1C(=O)Nc1ccccc1,1,x,x,x,x,x
Cc1ccc(S(=O)(=O)N(C)C[C@H]2OCCCC[C@@H](C)Oc3ccc(NS(=O)(=O)c4cn(C)cn4)cc3C(=O)N([C@H](C)CO)C[C@@H]2C)cc1,3,52,x,x,x,x
COc1ccc(NC(=O)N2CCCCN3[C@H](CO)[C@@H](c4ccc(C#CCC(C)C)cc4)[C@@H]3C2)cc1,-2,105*,106*,56,39*,104*
C[C@H](NC(=O)C[C@H]1C[C@H]2c3cc(NC(=O)Nc4ccc(C(F)(F)F)cc4)ccc3O[C@H]2[C@@H](CO)O1)c1ccccc1,9,u,77,41,8,-2
C[C@H]1CN([C@@H](C)CO)C(=O)Cc2cc(NC(=O)C3CCCCC3)ccc2O[C@H]1CN(C)S(C)(=O)=O,-3,-17,x,x,x,x
O=C(C[C@@H]1CC[C@@H]2[C@H](COC[C@@H](O)CN2C(=O)Nc2ccc(C(F)(F)F)cc2)O1)NC1Cc2ccccc2C1,-100*!,112*,96*,94,21,105*
N#C[C@@H]1[C@H](c2ccc(-c3ccccc3)cc2)[C@H](CO)N1C(=O)Cc1ccccc1,11,u,103*,56,-1,12
C[C@H](CO)N1C[C@H](C)[C@H](CN(C)Cc2cccnc2)Oc2cc(Br)ccc2S1(=O)=O,3,x,x,x,x,x
C[C@@H](NC(=O)[C@@H]1[C@@H](CO)[C@@H]2Cn3c(cccc3=O)[C@@H]2N1Cc1ccncc1)c1ccccc1,-3,16,x,x,x,x
Cc1cccc(-c2ccc([C@H]3[C@H](CO)N4CCCCN(S(=O)(=O)c5cccs5)C[C@@H]34)cc2)c1,-1,115*,108*,78,29,105*
C[C@H](O)C#Cc1ccc([C@H]2[C@@H](CO)N3CCCCN(C(=O)c4ccncc4)C[C@H]23)cc1,-4,24,x,x,x,x
C[C@@H]1CN([C@@H](C)CO)C(=O)c2cc(NC(=O)Cc3ccccc3)ccc2O[C@@H]1CN(C)Cc1ccc(Cl)c(Cl)c1,14,105*,98*,16,28,96*
CC(C)CC#Cc1cnc2c(c1)C(=O)N([C@@H](C)CO)C[C@@H](C)[C@@H](CN(C)Cc1ccccc1)O2,x,84,x,x,x,x
C[C@@H]1CCCCO[C@H](CN(C)Cc2ccncc2)[C@H](C)CN([C@H](C)CO)C(=O)c2cc(NC(=O)CCC(F)(F)F)ccc2O1,0,96*,44,0,-5,10
CCCC#Cc1ccc([C@H]2[C@H]3CN(S(=O)(=O)c4ccccc4C)CCCCN3[C@H]2CO)cc1,18,65,x,x,x,x
O=C(C[C@H]1C[C@@H]2c3cc(NC(=O)Nc4ccccc4F)ccc3O[C@@H]2[C@@H](CO)O1)NC1CCCCC1,4,158*,u,27,6,19
COc1ccc(CN2C[C@@H](C)[C@H](OC)CN(C)C(=O)c3ccc(NC(=O)c4nc5ccccc5s4)cc3OC[C@@H]2C)cc1,5,102*,115*,79,-3,-38
O=C(C[C@H]1C[C@H]2c3cc(NC(=O)Nc4ccccc4)ccc3O[C@H]2[C@@H](CO)O1)NCc1ccccc1,-10,58,x,x,x,x
CCN1[C@@H]2Cn3c(ccc(/C=C/c4ccccc4)c3=O)[C@H]1[C@@H](C(=O)N1CCCCC1)[C@@H]2CO,x,170*,14,-41,10,45*
SMILES,C diff HTS,T cruzi growth-1,T cruzi growth-2,T cruzi growth-3,3T3 cytotox,3T3 cytotox 2
CCC(=O)Nc1ccc2c(c1)C(=O)N(C)[C@H]1CC[C@H](CC(=O)Nc3ccc(C(C)C)cc3)O[C@@H]1CO2,-5,40,x,x,x,x
O=S(=O)(c1ccccc1F)N1C[C@@H]2N[C@H](C1)C2c1ccc(/C=C/c2ccccc2)cc1 (stereo not given in full),10,x,x,x,x,x
COCC(=O)Nc1ccc2c(c1)C(=O)N(C)C[C@@H](OC)[C@@H](C)CN(C(=O)c1ccncc1)[C@@H](C)CO2,-3,0,x,x,x,x
CC(C)c1cn(CC[C@H]2CC[C@@H](NC(=O)C3CCOCC3)[C@@H](CO)O2)nn1,-5,x,x,x,x,x
C[C@@H]1CN([C@@H](C)CO)C(=O)Cc2cc(NS(C)(=O)=O)ccc2O[C@H]1CN(C)C(=O)Nc1ccc(C(F)(F)F)cc1,-2,25,x,x,x,x
C[C@@H]1CN([C@H](C)CO)C(=O)c2cc(C#CC3CCCCC3)cnc2O[C@@H]1CN(C)S(=O)(=O)c1ccccc1,-2,u,106*,76,12,91*
C[C@H]1CN([C@@H](C)CO)S(=O)(=O)c2ccc(C#CCC3CCCC3)cc2O[C@@H]1CN(C)C(=O)CN(C)C,4,122,x,x,x,x
O=C(C[C@H]1CC[C@H]2[C@@H](COC[C@H](O)CN2Cc2cccc(C(F)(F)F)c2)O1)NCc1ccccc1,x,24,x,x,x,x
O=C(C1CCCC1)N1CC(=O)N2[C@@H](CO)[C@@H](c3ccc(C#Cc4cccc(F)c4)cc3)[C@@H]2C1,27,x,x,x,x,x
C[C@@H]1CCCCO[C@H](CN(C)C(=O)Nc2ccc(C(F)(F)F)cc2)[C@H](C)CN([C@H](C)CO)C(=O)c2cc(NC(=O)c3ccccc3)ccc2O1,13,102*,110*,106*,-3,-11
O=S(=O)(c1ccccc1)N1CCCCN2[C@H](CO)[C@H](c3ccc(C#Cc4ccccc4)cc3)[C@@H]2C1,19,38,x,x,x,x
